A selection: hits, their analogues and other compounds. The true share with any hit is near 7.2%.
SNCA expr inhib: SNCA gene expression inhibition; HEK-293 SNCA-luciferase knock-in, luminescence, 24 h; Potency, µM (series often up to 57.2 µM), most hits filed as inhibitors; 0.17% of 140,000 active; also: nearly all actives have a fitted effect of over 45% in size
3T3 cytotox: cytotoxic compounds in NIH 3T3 cells. NIH 3T3 viability, CellTiter-Glo ATP luminescence, 48-72 h. Potency, µM (doses to about 96.7 µM), hits mostly inhibitors. 4.3% of 94,000 active. AID 1345082; also: nearly all actives have a fitted effect of over 55% in size
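Cytotoxicity was measured by CellTiter-Glo ATP luminescence after 48 or 72 h compound exposure at 37 °C. Mouse NIH 3T3 fibroblasts were seeded at 400 cells/well and dosed by 23 nL pin transfer.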
FLuc inh: Photinus pyralis luciferase inhibition. P08659. purified P. pyralis luciferase, luminescence, biochemical. Potency, µM (highest dose often 115 µM), actives largely listed as inhibitors. 2.5% of 76,000 active. AID 1347043; also: nearly all actives have a fitted effect of over 65% in size
Target sequence (P08659 whole entry, looked up): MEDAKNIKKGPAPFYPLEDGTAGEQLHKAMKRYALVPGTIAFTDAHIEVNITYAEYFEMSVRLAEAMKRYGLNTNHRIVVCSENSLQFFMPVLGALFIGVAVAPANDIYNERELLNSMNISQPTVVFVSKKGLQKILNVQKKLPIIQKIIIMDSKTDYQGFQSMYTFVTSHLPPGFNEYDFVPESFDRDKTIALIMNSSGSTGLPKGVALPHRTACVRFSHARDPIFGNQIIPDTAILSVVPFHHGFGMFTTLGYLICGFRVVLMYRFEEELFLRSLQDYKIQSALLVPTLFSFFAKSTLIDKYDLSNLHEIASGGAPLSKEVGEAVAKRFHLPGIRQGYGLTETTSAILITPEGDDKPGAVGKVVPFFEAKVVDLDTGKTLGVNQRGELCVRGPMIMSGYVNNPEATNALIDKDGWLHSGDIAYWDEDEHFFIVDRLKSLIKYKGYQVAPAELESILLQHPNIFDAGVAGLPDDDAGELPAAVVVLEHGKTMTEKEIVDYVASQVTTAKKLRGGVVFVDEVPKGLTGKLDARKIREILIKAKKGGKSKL
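Cell-free enzyme assay, 10nM P. pyralis luciferase, luciferin and ATP each at 10uM. Inhibition profiled over a 6-point titration, read as luminescence.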
hNpr1 antagonist: human Npr1 receptor antagonism | P16066 | HEK293 hNpr1 GloSensor cGMP, ANP-stimulated luminescence | Potency, µM (highest dose often 46.3 µM), actives largely listed as inhibitors | 1.6% of 76,000 active; calls by dose curve; also: nearly all actives have a fitted effect of over 60% in size
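Compound pre-incubated 30 min at room temperature on GloSensor-loaded HEK293 cells stably carrying hNpr1 and the pGS-40F cGMP biosensor. Stimulation uses hNppA at 0.1 nM final; luminescence is taken at baseline and 20 min post-agonist.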
SNCA viab count: counter-screen for SNCA expression inhibitors: cell viability; HEK-293-SNCA-luc viability, GF-AFC fluorescence, 24 h; Potency, µM (series often up to 57.1 µM), most hits filed as cytotoxic; 0.12% of 150,000 active; AID 1671193; also: nearly all actives have a fitted effect of over 30% in size
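HEK-293-SNCA-luc cells (1500/well) plated 24 h, then exposed 24 h to a dilution series; GF-AFC added 30 min at 37C, fluorescence 405/540 nm; normalised to medium-only and DMSO wells, Hill fit.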
HEK293 tox: kills HEK 293 cells | HEK 293 viability, ATP luminescence (CellTiter-Glo), 48-72 h | Potency, µM (top dose mostly 115 µM), usual class: inhibitors | 6.6% of 94,000 active; also: nearly all actives have a fitted effect of over 60% in size
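Read-out: CellTiter-Glo ATP luminescence. Cells: HEK 293, 250 cells/well. Exposure: 48 or 72 hr, 37 degree Celsius.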
Large screens that a line does not name were inactive; ! = a repeat was not active. Unless noted, calls follow the shape of the dose curve; as a rule, active = well fitted curve in the direction sought with a large enough effect; inconclusive = small, poorly fitted or top-dose-only effect, or another doubt; inactive = no such curve, though single readings can be large; an effect the other way counts as inactive or inconclusive.

Cc1cc(C)n(CCC(=O)N2CCC(CCOc3ccc(F)cc3)C2)n1 (stereo unspecified)	hNpr1 antagonist inconclusive, HEK293 tox 79µM
COC(=O)[C@@H]1Cc2c([nH]c3ccccc23)[C@H]2C[C@H](NCCN3CCOCC3)C[C@@H](c3ccc(F)cc3)N21	3T3 cytotox 25µM, SNCA viab count inconclusive, HEK293 tox 20µM
COc1ccc(-c2cnc3[nH]cc(CC(=O)NCc4cnccn4)c3c2)cc1	3T3 cytotox 31.6µM, FLuc inh inconclusive, HEK293 tox inconclusive
CO[C@H]1C(=O)N(C2CCN(S(=O)(=O)c3ccccc3)CC2)[C@H]1c1ccncc1	none
C=CCNC(=O)OC1CN(CC=C)C(=O)CN([S+](=O)([O-])c2cccs2)C1 (stereo unspecified)	3T3 cytotox inconclusive (no result: SNCA expr inhib, FLuc inh, hNpr1 antagonist, SNCA viab count)
CN1CCC(N2C[C@@H]3C[C@H]2C(=O)N(Cc2ccc(OC(F)(F)F)cc2)c2ccccc2O3)CC1	3T3 cytotox 40µM, HEK293 tox inconclusive
CN1[C@@H](CCC(=O)N2CCOCC2)CNC(=O)[C@@H]2[C@H]1CCN2Cc1ncc[nH]1	none
COc1ccc(C(=O)N2CCN(c3ccnc4ccnn34)CC2)cc1	3T3 cytotox inconclusive, HEK293 tox inconclusive (no result: FLuc inh, hNpr1 antagonist)
c1ccc(CCc2noc(-c3ccc(NCCN4CCCC4)nc3)n2)cc1	3T3 cytotox inconclusive, FLuc inh inconclusive, HEK293 tox inconclusive
Fc1ccccc1-c1noc(-c2nc(-c3ccncc3)no2)n1	none
COc1ccc(-c2ccnc3nc(CCc4ccc(OC)c(OC)c4)nn23)c(F)c1	HEK293 tox 45µM
CC(C)(C)c1ccc(-c2nnc(-c3ccccc3NC(=O)c3ccc(F)cc3F)o2)cc1	none (no result: 3T3 cytotox, FLuc inh, hNpr1 antagonist, HEK293 tox)
COCCN1CCC(C(=O)Nc2ccc(Oc3ccccc3F)cc2)CC1	3T3 cytotox inconclusive, HEK293 tox 50µM
Cc1noc(C)c1C(=O)N1CCC2(CC1)CN([S+](=O)([O-])c1ccccc1)CCO2	none (no result: FLuc inh, hNpr1 antagonist)
O=C(NCCOc1ccccc1)c1nc2c(o1)CCN(Cc1ccc3[nH]ccc3c1)CC2	3T3 cytotox inconclusive, hNpr1 antagonist inconclusive, HEK293 tox 71µM
COC(=O)c1ccc(CNC(=O)CC2c3cccnc3C(=O)N2c2c(Cl)cccc2Cl)cc1 (stereo unspecified)	3T3 cytotox inconclusive, HEK293 tox inconclusive (no result: FLuc inh, hNpr1 antagonist)
COc1ccc(S(=O)(=O)N2CCc3nnc(C4CC4)n3CC2)cc1	none (no result: FLuc inh, hNpr1 antagonist)
Cn1ncc2c(C(=O)N3CCCC3)cc(-c3ccc(Cl)nc3)nc21	none (no result: FLuc inh, hNpr1 antagonist)
COc1cccc(Nc2cnc3ccc(N4CCOCC4)nn23)c1	3T3 cytotox inconclusive
CN(C)c1ccc2nnc(-c3cc(C(=O)Nc4cccc(Cl)c4)ccn3)n2n1	SNCA expr inhib inconclusive, 3T3 cytotox 7.9µM, SNCA viab count inconclusive
CN(c1ccccc1)c1ccc2c(n1)CN(Cc1ccccc1)C(=O)CO2	3T3 cytotox 79µM, FLuc inh 50µM, hNpr1 antagonist inconclusive, HEK293 tox 89µM
Cn1ncc2c(C(=O)N3CCN(Cc4ccccc4)CC3)cc(-c3ccc(Cl)cc3)nc21	SNCA expr inhib inconclusive, 3T3 cytotox inconclusive, HEK293 tox 40µM (no result: FLuc inh, hNpr1 antagonist)
COc1ccc(CCN2CCC(CN(C)Cc3nc(C(C)C)cs3)CC2)cc1	3T3 cytotox inconclusive, HEK293 tox 32µM
NCCn1cc(C(=O)NC2C3CN4CCN(C3)CC2(c2ccccc2)C4)nn1 (stereo unspecified)	none
Cc1cccc(C(=O)N2CC[C@@](C)(O)[C@@H](Cc3ccccc3)C2)c1C	none
O=C1COc2ccc(-c3cn[nH]c3)nc2CN1Cc1ccccc1	3T3 cytotox 28µM, HEK293 tox inconclusive
CCOc1ccc2c(n1)CCN(C(=O)c1ccc(C)s1)C2	FLuc inh inconclusive, HEK293 tox inconclusive
COc1cc2c(cc1OC)C(CNC(=O)c1ccc(C)cc1)N(C(=O)NC(C)C)CC2 (stereo unspecified)	HEK293 tox 40µM
CCN(C)C(=O)CCc1c(C)nn(-c2cccc(C)c2)c1Oc1ccccc1	3T3 cytotox 35.5µM, HEK293 tox 39.8µM
CN(C)c1ccc(NC(=S)N[C@H]2CO[C@H]3[C@@H]2OC[C@H]3OC(=O)Nc2cccc3ccccc23)cc1	3T3 cytotox inconclusive, FLuc inh 31.6µM
COc1ccc(OC)c(CNC(=O)c2ccc3c(c2)N(C)C2CCCCN2C3=O)c1 (stereo unspecified)	HEK293 tox inconclusive
COCCNC(=O)[C@@H]1Cc2cn(Cc3ccncc3)c3cccc(c23)[C@H](CC(C)C)N1	3T3 cytotox 45µM, HEK293 tox 45µM
CC(C)CCNC(=O)CC1Sc2ncccc2N(CC(C)C)C1=O (stereo unspecified)	none
O=C(NCc1ccccc1F)c1noc(-c2ccc3c(c2)OCO3)n1	3T3 cytotox inconclusive, FLuc inh 32µM
Cc1ccc(OCCC2CCN(C(=O)Cc3c[nH]c4ccccc34)C2)cc1 (stereo unspecified)	3T3 cytotox inconclusive, hNpr1 antagonist inconclusive, HEK293 tox 35µM
COc1cc2c(cc1OC)C(CNS(=O)(=O)c1ccc(C)cc1)N(C(=O)NC(C)(C)C)CC2 (stereo unspecified)	HEK293 tox inconclusive
Cc1cccc(N(C)C(=O)Cn2cccc2-c2nc(-c3ccccc3)no2)c1	SNCA expr inhib inconclusive, 3T3 cytotox inconclusive, FLuc inh inconclusive, SNCA viab count inconclusive, HEK293 tox 70.8µM
COc1ccc(F)cc1-c1cccc(C(=O)NCCNC(=O)c2ccccc2)c1	3T3 cytotox inconclusive, SNCA viab count inconclusive, HEK293 tox inconclusive (no result: FLuc inh, hNpr1 antagonist)
FC(F)(F)c1ccc(-c2noc([C@@H]3Cc4nc[nH]c4CN3CC3CCCCC3)n2)cc1	SNCA expr inhib inconclusive, 3T3 cytotox 28µM, HEK293 tox 32µM
O=C(c1ccn[nH]1)N1CC(F)(F)C[C@H]1c1nc(C2CC2)no1	none
COc1ccc(C(=O)N2CCC3(CC2)NC(=O)N(Cc2ccc(C)cc2)C3=O)cc1	none
CC(=O)Nc1cccc(-c2cc(C(=O)NCc3c(C)cc(C)[nH]c3=O)c3c(c2)N(C(C)C)CCO3)c1	3T3 cytotox 45µM, HEK293 tox inconclusive
CN(C1CCc2nn(CC3CC3)c(=O)n2CC1)S(=O)(=O)Cc1ccccc1 (stereo unspecified)	SNCA viab count inconclusive
CN1CC(=O)N(c2ccc(Cl)cc2)Cc2c1ncnc2N1CCC(Cc2ccccc2)CC1	SNCA expr inhib inconclusive, 3T3 cytotox inconclusive, HEK293 tox 32µM
